Data published in PubChem BioAssay.
Several values for one entry are separate records, joined by “and”; a condition that tells them apart may be missing. Equal entries are not always repeated. Activity calls are given as the source filed them.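 Rule for the calls: active = compounds whose cell count with miR-34 switched on is under 0.7 times the count with it off; inactive = the rest.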

Assay: viability loss with induced miR-34 in A549 – imaging, A549 dox-inducible miR-34, nuclei and caspase counts, primary screen (AID 1347080); note: test concentration not given here
Settings: A549 miR-34 inducible, Hoechst nuclei count, 48 h
[1] = stronger effect = lower value, cell number ratio, induced over uninduced
[2] = measured here: relative caspase fold change +Dox/-Dox
[3] = measured here: total cells with miR-34 induction, stronger effect = lower value
[4] = measured here: total cells without miR-34 induction

Row | Structure (SMILES) | fold change [1] | fold change [2] | cell count [3] | cell count [4]
1 | CCCCCCCCCCCCCCCCC/C=C/C(=O)O | 0.976 (inactive) | 0.547 | 5370 | 5500
2 | CCCCC[C@H](O)/C=C/[C@@H]1[C@@H](C/C=C\CCCC(=O)NC(CO)CO)[C@@H](O)C[C@H]1O | 1.01 (inactive) | 1.3 | 6050 | 5980
3 | CC(C)CCCC(C)CCCC(C)CCCC(C)CC(=O)O (configuration not stated) | 0.992 (inactive) | 0.832 | 5990 | 6040
4 | CCCCC/C=C\C/C=C\C/C=C\CCCCC(=O)OC | 1.06 (inactive) | 0.952 | 6900 | 6530
5 | O=P(O)(O)O[C@@H]1[C@H](O)[C@H](O)[C@@H](OP(=O)(O)O)[C@H](OP(=O)(O)O)[C@H]1O | 0.931 (inactive) | 0.377 | 5940 | 6380
6 | CCCCCCC(Sc1nc(Cl)cc(NCc2ccc(-c3ccccc3)cc2)n1)C(=O)O (configuration not stated) | 0.993 (inactive) | 1.34 | 6140 | 6180
7 | CC(=O)OC1=C(C)NC(C)=C(OC(C)=O)C1c1ccccc1[N+](=O)[O-] | 0.849 (inactive) | 1.01 | 3570 | 4210
8 | CCCCC[C@H](O)CC[C@@H]1[C@@H](C/C=C\CCCC(=O)O)[C@@H](O)C[C@H]1O | 0.936 (inactive) | 1.41 | 6190 | 6610
9 | CCCCC/C=C\C/C=C\CC/C=C\CCCC(=O)OCC | 1.04 (inactive) | 1.09 | 5570 | 5390
10 | CCCCC[C@H](O)/C=C/[C@H]1C=CC(=O)[C@H]1C/C=C\CCCC(=O)O | 1.06 (inactive) | 1.6 | 6170 | 5800
11 | CC(C)Oc1ccc(Cc2ccc(NC3=NCCN3)cc2)cc1 | 0.976 (inactive) | 0.967 | 5900 | 6040
12 | CCCCCCCCCCCCCCCCCCCCCCCCCCCCCCO | 0.965 (inactive) | 0.745 | 6130 | 6350
13 | CCCCC[C@H](O)C/C=C1/C(=O)C[C@H](O)[C@@H]1C/C=C\CCCC(=O)O | 0.935 (inactive) | 1.09 | 5280 | 5650
14 | C[C@H](CCCO)[C@H]1CC[C@H]2[C@@H]3[C@H](O)C[C@H]4CC(=O)CC[C@]4(C)[C@H]3C[C@H](O)[C@]12C | 0.847 (inactive) | 0.203 | 4760 | 5610
15 | COc1cc(C[C@H]2COC(=O)[C@@H]2Cc2ccc(O)c(OC)c2)ccc1O | 0.981 (inactive) | 0.938 | 5500 | 5600
16 | CCCCC/C=C\C/C=C\CCCCCCCC(=O)O[C@H](COC(=O)CCCCCCCCCCCCCCC)COP(=O)(O)OCCN | 0.789 (inactive) | 0.779 | 4540 | 5760
17 | C[C@@H]1CC[C@H]2[C@@H](C)C(O)O[C@@H]3OC4(C)CC[C@@H]1[C@]32OO4 (some centres not stated) | 0.843 (inactive) | 0.767 | 3740 | 4440
18 | CN(C)C(=O)CCSC(SCCC(=O)O)c1cccc(/C=C/c2ccc3ccc(Cl)cc3n2)c1 (configuration not stated) | 1 (inactive) | 1.76 | 5360 | 5340
19 | CCCCC[C@H](O)/C=C/[C@H]1C2CC(CO2)[C@@H]1C/C=C\CCCC(=O)O (some centres not stated) | 0.956 (inactive) | 0.835 | 5400 | 5650
20 | O=C1O/C(=C/Br)CC[C@H]1c1cccc2ccccc12 | 1.14 (inactive) | 0.781 | 3970 | 3470
21 | CCCCCCCCCCCCCCCC(=O)NCCS(=O)(=O)O | 1.07 (inactive) | 0.86 | 6370 | 5950
22 | C=C1C[C@H](O)[C@H](C/C=C\CCCC(=O)O)[C@H]1/C=C/C(=O)CCCCC | 1.11 (inactive) | 1.24 | 5720 | 5160
23 | CCCC[C@H](C)C[C@H](O)/C=C/[C@H]1[C@H](O)CC(=O)[C@@H]1CCCCC(CC(=O)O)OC (some centres not stated) | 0.949 (inactive) | 0.824 | 5200 | 5480
24 | CCCCCCCCCCCC1N[C@H](C(=O)O)CS1 (some centres not stated) | 0.939 (inactive) | 1.06 | 5330 | 5670
25 | CC(C)=CCC/C(C)=C/CC/C(C)=C/CSc1ccccc1C(N)=O | 0.994 (inactive) | 0.741 | 5740 | 5780
26 | CCCCC(C)(C)[C@H](O)/C=C/[C@H]1[C@H](O)CC(=O)[C@@H]1CCCCCCC(=O)O | 0.94 (inactive) | 1.17 | 5660 | 6020
27 | COc1ccc(/C=C/c2cc(O)cc(O)c2)cc1O | 0.915 (inactive) | 0.703 | 5710 | 6250

Row | Structure (SMILES) | fold change [1] | fold change [2] | cell count [3] | cell count [4]
28 | O=C(CCC/C=C\C[C@@H]1[C@@H](/C=C/[C@@H](O)CCc2ccccc2)[C@H](O)C[C@@H]1O)NC(CO)CO | 0.978 (inactive) | 1.15 | 5210 | 5330
29 | CCCC1([C@@H](O)C/C=C/[C@H]2C(O)CC(=O)[C@@H]2CCCCCCC(=O)OC)CCC1 (some centres not stated) | 1.02 (inactive) | 1.54 | 6030 | 5910
30 | CC/C=C\C/C=C\C/C=C\CCCCCCCC(=O)N[C@@H](Cc1ccc(O)cc1)C(=O)O | 0.852 (inactive) | 2.46 | 5060 | 5940
31 | NC(=O)c1cccc(-c2cccc(OC(=O)NCCCCCCc3ccccc3)c2)c1 | 0.904 (inactive) | 0.743 | 5110 | 5650
32 | CC/C=C\C/C=C\C/C=C\C/C=C\C/C=C\CCCC(=O)O[C@H](COCCCCCCCCCCCCCCCC)COP(=O)([O-])OCC[N+](C)(C)C | 0.886 (inactive) | 1.31 | 5330 | 6010
33 | CCCCC(C)(C)[C@H](O)/C=C/[C@@H]1[C@@H](C/C=C\CCCC(=O)O)[C@@H](O)C[C@H]1O | 0.98 (inactive) | 1.24 | 5690 | 5800
34 | COc1ccc(-c2nc3cc(F)ccc3s2)cc1OC | 0.915 (inactive) | 0.244 | 4920 | 5370
35 | O=C(O)CCC/C=C\C[C@@H]1[C@@H](/C=C/C(=O)CCc2ccccc2)[C@H](O)C[C@@H]1O | 0.902 (inactive) | 1.59 | 5390 | 5980
36 | C=C1C[C@@H](O)[C@H](/C=C/[C@@H](O)C(C)(C)CCCC)[C@H]1C/C=C\CCCC(=O)O | 0.979 (inactive) and 0.901 (inactive) | 1.17 and 1.12 | 6150 and 5990 | 6290 and 6650
37 | CCCCCOc1ccccc1C(O)CC#CCCCC(=O)OC (configuration not stated) | 0.937 (inactive) | 1.89 | 5930 | 6340
38 | COC(=O)C1=CC[C@@]23CC[C@@H]([C@@](C)(/C=C/C=C(\C)C(=O)O)OC2=O)[C@@]3(OC(C)=O)CC1 | 1.15 (inactive) | 0.682 | 2140 | 1860
39 | CCCCCCCCCC(=O)N[C@@H](CN1CCOCC1)[C@@H](O)c1ccccc1 | 0.924 (inactive) | 0.927 | 5480 | 5940
40 | Cc1nc(COP(=O)(O)O)cc(CN(CCN(CC(=O)O)Cc2cc(COP(=O)(O)O)nc(C)c2O)CC(=O)O)c1O.[Mn] | 1.02 (inactive) | 0.746 | 9240 | 9050
41 | CCCCC[C@H](O)/C=C/[C@@H]1[C@H](CCCCCCC(=O)O)[C@@H](O)C[C@H]1O | 0.957 (inactive) | 1.43 | 6250 | 6530
42 | O=C(O)CCC/C=C\C[C@@H]1[C@@H](/C=C/[C@@H](O)COc2ccccc2)[C@H](O)C[C@@H]1O | 0.956 (inactive) | 1.11 | 6410 | 6700
43 | CCCCC[C@H](O)/C=C/[C@@H]1[C@@H](CCCCCCC(=O)O)[C@H](O)C[C@H]1O | 0.962 (inactive) | 1.22 | 6020 | 6250
44 | CCCCCC(=O)CC[C@H]1[C@H](O)CC(=O)[C@@H]1C/C=C\CCCC(=O)O | 0.975 (inactive) | 1.25 | 6140 | 6290
45 | O=C(O)CCCCCC[C@H]1C(=O)NC(=O)N1CCC(O)C1CCCCC1 (some centres not stated) | 1.09 (inactive) | 1.38 | 6150 | 5640
46 | CCCCC[C@@H](O)/C=C/[C@@H]1[C@@H](C/C=C\CCCC(=O)O)[C@@H](O)C[C@H]1O | 0.977 (inactive) | 1.24 | 5960 | 6100
47 | CCCCC/C=C\C/C=C\CCCCCCCC(=O)OCC | 0.908 (inactive) | 0.749 | 4750 | 5230
48 | CCCCC[C@H](O)/C=C/[C@H]1C(=O)C[C@H](O)[C@@H]1C/C=C\CCCC(=O)OCC(O)CO (some centres not stated) | 1.06 (inactive) | 1.71 | 6090 | 5740
49 | CC(=O)[C@H]1[C@H](C#N)C[C@H]2[C@@H]3CC=C4C[C@@H](O)CC[C@]4(C)[C@H]3CC[C@@]21C | 1.01 (inactive) | 1.04 | 5370 | 5300
50 | CCCCC/C=C\C/C=C\C/C=C\C/C=C\CCCC(=O)NC[C@]1(C)CCC[C@]2(C)c3ccc(C(C)C)cc3CC[C@@H]12 | 0.99 (inactive) | 1.27 | 5530 | 5580
51 | CCCCCC#CCC#CCCCCCCCC(=O)O | 0.999 (inactive) | 0.839 | 6260 | 6270
52 | CC#CCC(C)C(=O)/C=C/[C@@H]1[C@H]2C/C(=C/CCCC(=O)O)C[C@H]2C[C@H]1O (some centres not stated) | 0.968 (inactive) | 3.57 | 5500 | 5680
53 | COc1ccc(C[C@H](N)C(=O)N[C@H]2[C@@H](O)[C@H](n3cnc4c(N(C)C)ncnc43)O[C@@H]2O)cc1 | 0.887 (inactive) | 1.17 | 1130 | 1270
